Compound activity (PubChem)
Compounds with a hit are over-represented: about 8.1% of the library has one in this group of screens.
PD-1 reverse act – reversal of PD-1 mediated T-cell inhibition; primary human CD4 T cells, PD-L1 beads, CellTiter-Glo 96 h; activation, % (no concentration beside the values); 29,000 tested, under 10 active; call rule not given here
Hedgehog inh – blocks Sonic Hedgehog signaling; inhibition, % (concentration not given with the values); hit rate 2.1% among 22,000; Shh-LIGHT2 Gli-luciferase reporter, 30 h;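 active = mean inhibition across valid replicates above about 65%, limit read from the data; inconclusive = mean under the limit, yet half or more replicates past it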;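 note: pathway switched on by Shh-conditioned medium diluted 1 in 25 in low serum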
MITF inh – MITF inhibition | inhibition, % (concentration not given with the values) | TRPM1 promoter luciferase, luminescence, 24 h | AID 2240 | hit rate 0.28% among 37,000; in the data active = inhibition above about 85%; inconclusive = no clear call, values can overlap the other calls; inactive = below about 68%;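 note: human melanocyte line stably carrying TRPM1 promoter luciferase reporter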
NOMO-1 viab – STK33 inhibitor candidate reducing NOMO-1 cell viability. inhibition, % (concentration not given with the values). hit rate 7.5% among 37,000. AID 2330. NOMO-1 AML viability, CellTiter-Glo luminescence, 72 h; in the data active = inhibition above about 80%; inconclusive = no clear call, values can overlap the other calls
A number is an active result; n = inactive; u = inconclusive; x = no result shown.

SMILES | PD-1 reverse act | Hedgehog inh | MITF inh | NOMO-1 viab
COc1ccc(S(=O)(=O)Nc2ccc3c(c2)C(=O)N([C@H](C)CO)C[C@@H](C)[C@H](CN(C)Cc2ccc(Cl)c(Cl)c2)O3)cc1 | n | x | n | n
O=C1c2ccccc2-[n+]2ccc3c([nH]c4ccccc43)c21 | n | u | 108 | 99
COc1ccc(S(=O)(=O)N(C)C[C@H]2Oc3ccc(NS(=O)(=O)c4cn(C)cn4)cc3C(=O)N([C@@H](C)CO)C[C@@H]2C)cc1 | n | n | n | n
C[C@H]1CN([C@@H](C)CO)C(=O)c2cc(NS(=O)(=O)c3ccc(Cl)cc3)ccc2O[C@@H]1CN(C)Cc1ccc(Oc2ccccc2)cc1 | n | x | n | n
Cc1ccc(S(=O)(=O)Nc2ccc3c(c2)C(=O)N([C@@H](C)CO)C[C@H](C)[C@@H](CN(C)Cc2ccc(C(=O)Nc4ccccc4N)cc2)O3)cc1 | n | x | n | n
O=C1CC(Sc2nnc(-c3ccccc3O)o2)C(=O)N1c1ccccc1 (stereo unspecified) | n | x | n | 122
COc1ccc(S(=O)(=O)Nc2ccc3c(c2)CC(=O)N([C@@H](C)CO)C[C@H](C)[C@@H](CN(C)CC2CC2)O3)cc1 | n | n | n | n
C[C@@H]1CCCCO[C@@H](CN(C)Cc2ccc(C(F)(F)F)cc2)[C@@H](C)CN([C@H](C)CO)C(=O)c2cc(NC(=O)C3CCCCC3)ccc2O1 | n | n | n | 108
C[C@H]1CN([C@@H](C)CO)C(=O)Cc2cc(NC(=O)c3ccncc3)ccc2O[C@H]1CN(C)Cc1ccc(C(=O)Nc2ccccc2N)cc1 | n | x | n | 126
C[C@H]1CN([C@@H](C)CO)C(=O)c2cccc(NS(=O)(=O)c3ccc(F)cc3)c2O[C@H]1CN(C)Cc1ccc(C(=O)Nc2ccccc2N)cc1 | n | x | n | 114
C[C@@H]1CN([C@H](C)CO)C(=O)c2cc(NC(=O)Cc3ccccc3)ccc2O[C@H]1CN(C)Cc1ccc(Oc2ccccc2)cc1 | n | x | n | n
COc1ccc(S(=O)(=O)N(C)C[C@@H]2OCCCC[C@@H](C)Oc3ccc(NC(=O)Nc4ccc(C(F)(F)F)cc4)cc3C(=O)N([C@H](C)CO)C[C@@H]2C)cc1 | n | n | n | n
CCOC(=O)N1CCc2c(sc3ncn(Cc4ccc(Cl)cc4)c(=O)c23)C1 | n | 95 | n | n
COc1cccc(C(=O)NC(c2ccc([N+](=O)[O-])cc2)c2c(O)ccc3ccccc23)c1 (stereo unspecified) | x | x | n | 114
C[C@@H]1CN([C@H](C)CO)C(=O)c2cccc(NS(=O)(=O)c3cn(C)cn3)c2O[C@@H]1CN(C)S(=O)(=O)c1ccccc1 | n | n | n | n
C[C@H]1CN([C@@H](C)CO)C(=O)Cc2cc(NC(=O)Nc3ccc(C(F)(F)F)cc3)ccc2O[C@@H]1CN(C)C(=O)Nc1ccccc1 | x | x | n | n
Cc1ccc(S(=O)(=O)Nc2ccc3c(c2)C(=O)N([C@H](C)CO)C[C@H](C)[C@@H](CN(C)Cc2ccc(-c4ccccc4)cc2)O3)cc1 | n | x | n | n
O=c1c(N2CCOCC2)nnc2sc3ccccc3n12 | n | n | n | n
C=C1CC[C@@H]2[C@](C)(CO)[C@H](O)CC[C@@]2(C)[C@@H]1C/C=C1/C(=O)OC[C@H]1O | n | n | n | 107.8
C[C@@H]1CN([C@@H](C)CO)C(=O)c2cc(NS(=O)(=O)c3ccc(F)cc3)ccc2O[C@H]1CN(C)Cc1ccc(C(=O)Nc2ccccc2N)cc1 | n | x | n | u
C[C@H](CO)N1C[C@H](C)[C@@H](CN(C)CC2CC2)Oc2c(NC(=O)Nc3ccc(C(F)(F)F)cc3)cccc2C1=O | n | n | n | 98.5
COc1ccc(-c2nc3cc(NC(=O)COc4ccc([N+](=O)[O-])cc4)ccc3o2)cc1Cl | n | x | n | n
C[C@H]1CN([C@@H](C)CO)C(=O)c2cccc(NS(=O)(=O)c3ccc(Cl)cc3)c2O[C@H]1CN(C)Cc1ccc(C(=O)Nc2ccccc2N)cc1 | n | x | n | 118
COc1ccc(NC(=O)Nc2ccc3c(c2)C(=O)N([C@H](C)CO)C[C@H](C)[C@H](CN(C)Cc2ccncc2)OCCCC[C@@H](C)O3)cc1 | n | n | n | n
CN1C(=O)C(CC(=O)Nc2ccc(Cl)cc2)N(Cc2ccco2)C1=S (stereo unspecified) | n | x | n | 152
SMILES | PD-1 reverse act | Hedgehog inh | MITF inh | NOMO-1 viab
CCC(=O)Nc1cccc(NC(=O)COc2cc(C)cc(C)c2)c1 | x | x | n | n
CCOc1ccc2nc(SCC(=O)O)nc(C)c2c1 | n | x | n | n
C/C=C(\C)C(=O)O[C@@H]1C(C)=C2[C@H]3OC(=O)[C@](C)(O)[C@]3(O)[C@H](OC(=O)C(C)CC)C[C@@](C)(OC(C)=O)[C@@H]2[C@H]1OC(=O)CCCCCCC (stereo partly specified) | x | 99.0 | x | x
C[C@H]1CN([C@@H](C)CO)C(=O)Cc2cc(NC(=O)Nc3ccc(F)cc3)ccc2O[C@H]1CN(C)Cc1ccc(C(=O)Nc2ccccc2N)cc1 | n | x | n | 128
COC(=O)c1cc(N2C(=O)C3C4C=CC(C)(O4)C3C2=O)ccc1Cl (stereo unspecified) | n | n | n | 113
CCC(C)CCCCCCCCC1CC(=O)NC(CCC(N)=O)C(=O)NC(CC(C)C)C(=O)NC(CC(C)C)C(=O)NC(C(C)C)C(=O)NC(CC(=O)O)C(=O)NC(CC(C)C)C(=O)NC(C(C)C)C(=O)O1 (stereo unspecified) | n | n | n | 111
C[C@H]1CN([C@@H](C)CO)C(=O)c2cccc(NC(=O)C3CCCCC3)c2O[C@H]1CN(C)S(=O)(=O)c1ccc(Cl)cc1 | n | 98 | n | n
CC1CCN(CC(O)COc2c(F)cc(Br)cc2F)CC1 (stereo unspecified) | n | n | n | n
COC(=O)C1=C(C)NC(C)=C(C(=O)OCCCN2CCC(c3ccccc3)(c3ccccc3)CC2)C1c1cccc([N+](=O)[O-])c1 (stereo unspecified) | x | 72 | 110 | 120
CCn1c(=NC(=O)c2ccc(S(=O)(=O)N(C)C)cc2)sc2ccccc21 | n | n | n | 87.3
C[C@@H]1CN([C@@H](C)CO)C(=O)c2cc(NS(=O)(=O)c3cn(C)cn3)ccc2O[C@H]1CN(C)C(=O)Nc1ccc(F)cc1 | x | n | n | n
CC1CCC2(C)C(CC(O)C(O)C2(O)CO)C1(C)CCc1ccoc1 (stereo unspecified) | n | n | n | n
CCN1C(=O)/C(=C2\SC(=S)N(c3cccc(Cl)c3)C2=O)c2ccccc21 | n | n | n | u
C[C@@H]1CN([C@H](C)CO)C(=O)c2cccc(NC(=O)Nc3ccc(C(F)(F)F)cc3)c2O[C@@H]1CN(C)CC1CCCCC1 | n | n | n | n
COc1ccc(CN(C)C[C@H]2Oc3ccc(NS(=O)(=O)c4ccc(F)cc4)cc3CC(=O)N([C@H](C)CO)C[C@H]2C)cc1 | n | x | n | n
O=C1C(SCCO)=C(SCCO)C(=O)c2ccccc21 | x | 104 | 103 | 114
C[C@@H]1CN([C@@H](C)CO)C(=O)Cc2cc(NC(=O)Nc3ccccc3)ccc2O[C@@H]1CN(C)CC1CCCCC1 | x | n | n | u
COC(=O)CCC(=O)Nc1cc([N+](=O)[O-])ccc1OC | n | x | n | n
C[C@@H]1CN([C@@H](C)CO)C(=O)c2cccc(NS(=O)(=O)c3ccc(F)cc3)c2O[C@@H]1CN(C)Cc1ccc(C(=O)Nc2ccccc2N)cc1 | n | x | n | 129
